This is part of a sample that, as a whole, favours compounds with a hit. Of some 79,000 tested, about 15% had one in any assay. A number with no mark means an inactive call. Active and inactive are the calls of the source. Rule as the data show it: active = growth inhibition above about 70%; inactive = the rest.
Tests used:
[1] = NCI Yeast Anticancer Drug Screen. Data for the rad50 strain (AID 155);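 also: 0% = growth of vehicle-only cultures of the same strain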; details: S. cerevisiae rad50 strain growth inhibition, hits give high values
Outline: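 DNA repair mutant yeast, compound exposure, growth read-out; inhibition is taken relative to vehicle.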

[2] = NCI Yeast Anticancer Drug Screen. Data for the mec2-1 strain (AID 157); details: S. cerevisiae mec2-1 strain, hits give high values
Outline: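 Yeast mec2-1 mutant treated with compound. Readout: growth inhibition vs vehicle controls.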

[3] = NCI Yeast Anticancer Drug Screen. Data for the sgs1 mgt1 strain (AID 161);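 also: 0% = growth of cultures given vehicle only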; details: S. cerevisiae sgs1 mgt1 strain, hits give high values
Outline: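 Mutant yeast exposed to compound; growth scored against vehicle-only wells.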

[4] = NCI Yeast Anticancer Drug Screen. Data for the cln2 rad14 strain (AID 165);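 also: 0% = growth equal to vehicle treated cultures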; details: S. cerevisiae cln2 rad14 strain, hits give high values
Outline: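 cln2 rad14 yeast strain; compound exposure; growth inhibition read vs vehicle controls.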

[5] = NCI Yeast Anticancer Drug Screen. Data for the bub3 strain (AID 167); details: S. cerevisiae bub3 mutant strain, hits give high values
Outline: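 In this screen, a yeast mutant lacking normal mitotic checkpoint function is challenged with compound. Relative growth versus vehicle gives the inhibition value.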

[6] = NCI Yeast Anticancer Drug Screen. Data for the mlh1 rad18 strain (AID 175); details: S. cerevisiae mlh1 rad18 strain growth inhibition, hits give high values
Outline: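 Yeast w/ defined DNA-repair lesions; compound exposure; growth vs vehicle controls → % inhibition.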

[7] = at 5.0 µM (retest, dose inferred, filed as 0.5)
[8] = at 50.0 µM (retest, dose inferred, filed as 5.0)

Compound | growth inhibition [1, 7] | growth inhibition [1, 8] | growth inhibition ([1]; at 50.0 µM) | growth inhibition [2, 7] | growth inhibition [2, 8] | growth inhibition ([2]; at 50.0 µM) | growth inhibition [3, 7] | growth inhibition [3, 8] | growth inhibition ([3]; at 50.0 µM) | growth inhibition [4, 7] | growth inhibition [4, 8] | growth inhibition ([4]; at 50.0 µM) | growth inhibition [5, 7] | growth inhibition [5, 8] | growth inhibition ([5]; at 50.0 µM) | growth inhibition [6, 7] | growth inhibition [6, 8] | growth inhibition ([6]; at 50.0 µM)
CC1CCC(SC2CC(=O)CCC2=O)CC1 (stereo not given) | 19% | 98% (active) | 99% (active) | 19% | 99% (active) | 99.2% (active) | 21% | 99% (active) | 92% (active) | 6% | 99% (active) | 98.2% (active) | 24% | 98% (active) | 98.7% (active) | -1% | 98% (active) | 98.6% (active)
OC/C(=C\c1ccccc1Br)c1ccccc1Br | 2% | 99% (active) | 99% (active) | 7% | 100% (active) | 99.1% (active) | 6% | 66% | 99.2% (active) | 0% | 100% (active) | 97.5% (active) | 10% | 99% (active) | 99% (active) | -10% | 99% (active) | 99% (active)
CCc1ccc2ccc3ccc(CC)nc3c2n1 | 74% (active) | 96% (active) | 96.9% (active) | 85% (active) | 94% (active) | 97.7% (active) | 86% (active) | 96% (active) | 97.8% (active) | 72% (active) | 91% (active) | 82.7% (active) | 95% (active) | 97% (active) | 95.3% (active) | 85% (active) | 96% (active) | 97.7% (active)
NC(Cc1ccccc1)c1ccc2cccc3c2c1CC3 (stereo not given) | -5% | 4% | 0.3% | -5% | 8% | 33.8% | -2% | 25% | 5.55% | -6% | -1% | -4.25% | -2% | 9% | 21.1% | -2% | 34% | 51.5%
COC(=O)N/N=C(/CC1(O)C(=O)Nc2ccccc21)c1ccc(Cl)cc1Cl (stereo not given) | 21% | 97% (active) | 97.5% (active) | 10% | 97% (active) | 98.5% (active) | 32% | 97% (active) | 98.2% (active) | 12% | 97% (active) | 92.3% (active) | 8% | 97% (active) | 96.8% (active) | 19% | 94% (active) | 97.8% (active)
CCCCCCCCCCCCCC[N+]1(CC)CCCCC1 | 77% (active) | 99% (active) | 90.2% (active) | 99% (active) | 99% (active) | 91.3% (active) | 99% (active) | 100% (active) | 92.2% (active) | 84% (active) | 99% (active) | 89.8% (active) | 99% (active) | 99% (active) | 90.8% (active) | 67% | 99% (active) | 89.5% (active)
COc1cc2c(cc1OC)C(N(C)C)C(c1ccccc1)=C2Cl (stereo not given) | 0% | 96% (active) | 91.2% (active) | -28% | 99% (active) | 93.5% (active) | 1% | 96% (active) | 92.2% (active) | 14% | 98% (active) | 91.5% (active) | 25% | 98% (active) | 90.8% (active) | 7% | 99% (active) | 90.4% (active)
N#CSc1ccc(Nc2ccc(SC#N)cc2)cc1 | 98% (active) | 98% (active) | 98.4% (active) | 99% (active) | 99% (active) | 97.6% (active) | 99% (active) | 99% (active) | 98.4% (active) | 99% (active) | 98% (active) | 97.7% (active) | 98% (active) | 97% (active) | 98.2% (active) | 99% (active) | 94% (active) | 97.8% (active)
Cc1ccc([N+](=O)[O-])c2c(NCCCN(C)C)c3ccccc3nc12 | 79% (active) | 98% (active) | 97% (active) | 97% (active) | 99% (active) | 95.8% (active) | 93% (active) | 98% (active) | 97.2% (active) | 95% (active) | 99% (active) | 77.3% (active) | 35% | 97% (active) | 87.8% (active) | 92% (active) | 99% (active) | 97% (active)
Oc1ccc2ccccc2c1I | 41% | 75% (active) | 91.2% (active) | 42% | 75% (active) | 92.7% (active) | 97% (active) | 99% (active) | 93% (active) | 79% (active) | 99% (active) | 92.6% (active) | 96% (active) | 98% (active) | 91.7% (active) | 32% | 55% | 90.8% (active)
Cc1ccc(C)c(N(c2ccccc2[N+](=O)[O-])S(C)(=O)=O)c1 | 5% | 20% | 99.5% (active) | 19% | 36% | 99.5% (active) | 5% | 22% | 99.6% (active) | 5% | 21% | 99.3% (active) | -2% | 16% | 99.4% (active) | -5% | 10% | 99.2% (active)
CCc1cccc(CC)c1NC(=O)C(C#N)C1=C(Cl)C(=O)c2ccccc2C1=O (stereo not given) | 63% | 97% (active) | 89.8% (active) | 92% (active) | 98% (active) | 93.5% (active) | 73% (active) | 99% (active) | 90% (active) | 36% | 99% (active) | 91.3% (active) | 67% | 99% (active) | 92.1% (active) | 75% (active) | 96% (active) | 90.5% (active)
CCCOC(=O)C(S)C(S)C(=O)OCCC (stereo not given) | 23% | 50% | 11.1% | 2% | 32% | 2.15% | -16% | 53% | 12.4% | 19% | 90% (active) | 40% | 5% | 94% (active) | 26.8% | 2% | 75% (active) | 48.2%
CCn1nc(-c2ccccc2)c2c1N(C)c1ccccc1-n1c(-c3ccccc3)nnc1-2 | -1% | 49% | 98.7% (active) | -16% | 99% (active) | 99% (active) | 3% | 45% | 99.2% (active) | 14% | 98% (active) | 99% (active) | -11% | 99% (active) | 99.2% (active) | 7% | 98% (active) | 99.2% (active)
C=CS(=O)(=O)c1ccc(Cl)cc1 | -116% | 97% (active) | 99.7% (active) | -19% | 98% (active) | 99.7% (active) | -23% | 98% (active) | 99.2% (active) | -42% | 98% (active) | 99.1% (active) | -34% | 98% (active) | 99.4% (active) | -73% | 97% (active) | 99% (active)
COC(=O)/C=C1/OC(c2ccccc2)=CC1=O | 31% | 31% | 87.5% (active) | 8% | 8% | 91.7% (active) | 22% | 22% | 57% | -2% | -2% | 70.3% (active) | 0% | 0% | 85.8% (active) | 9% | 9% | 86.2% (active)
O=C1OC(c2ccccc2)(c2ccc(-c3ccc(O)cc3)cc2)c2ccccc21 (stereo not given) | 6% | 95% (active) | 95.6% (active) | 3% | 97% (active) | 97.6% (active) | -1% | 97% (active) | 96.8% (active) | 6% | 96% (active) | 95.3% (active) | 8% | 96% (active) | 95.8% (active) | 7% | 96% (active) | 96.7% (active)
NNc1ncc2c(n1)-c1ccccc1OC2 | 23% | 49% | 47.3% | 6% | 38% | 18.8% | 14% | 28% | 24.1% | 21% | 33% | 4.1% | 12% | 40% | -1.1% | 13% | 53% | 89.8% (active)
Nc1ccc2ccc3cccc4ccc1c2c34 | 1% | 98% (active) | 90.3% (active) | -37% | 98% (active) | 0.45% | 1% | 98% (active) | 48.5% | -1% | 99% (active) | 62.5% | -2% | 98% (active) | 23.8% | 1% | 97% (active) | 88.9% (active)
COc1ccc(C=C(C(=O)c2ccccc2)C(=O)c2ccccc2)cc1 | 12% | 95% (active) | 91.3% (active) | -7% | 96% (active) | 92.3% (active) | -6% | 94% (active) | 91.3% (active) | 14% | 95% (active) | 88.5% (active) | 16% | 98% (active) | 92% (active) | -12% | 98% (active) | 90.8% (active)
